# Key:
# Assay in all cases: DAPPL (digital affinity profiling via proximity ligation, sequencing); 10 mM Tris-HCl pH 7.5, 50 mM NaCl, 1 mM DTT, 4% glycerol, room temperature, 30 min; GST-TFs on glutathione beads, 16-mer random dsDNA library, 0.1% formaldehyde crosslink after washing; high values mean tight binding
# [1] = target: T1, FLI1 (Homo sapiens, UniProt Q01543 1-452); conditions: protein: recombinant; tags: N-terminal GST; dsDNA, one strand shown
# T1 sequence: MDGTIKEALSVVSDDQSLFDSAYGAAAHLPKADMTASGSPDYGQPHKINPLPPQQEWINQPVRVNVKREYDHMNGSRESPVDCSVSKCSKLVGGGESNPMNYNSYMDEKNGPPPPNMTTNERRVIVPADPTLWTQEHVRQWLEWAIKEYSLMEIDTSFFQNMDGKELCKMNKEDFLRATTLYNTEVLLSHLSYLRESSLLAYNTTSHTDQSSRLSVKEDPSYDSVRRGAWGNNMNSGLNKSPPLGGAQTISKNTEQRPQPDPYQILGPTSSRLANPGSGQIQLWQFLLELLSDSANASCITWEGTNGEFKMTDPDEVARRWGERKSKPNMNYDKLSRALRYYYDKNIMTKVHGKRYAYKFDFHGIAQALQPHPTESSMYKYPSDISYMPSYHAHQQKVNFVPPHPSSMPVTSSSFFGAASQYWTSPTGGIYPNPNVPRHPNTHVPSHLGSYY
# Method in brief: (§1)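 Human transcription factors fused to GST were expressed in yeast, captured on glutathione beads, given DNA barcodes and pooled with a GST-only negative control. Pools were incubated with 200 nmole of a 16-mer random double-stranded DNA library in Tris/NaCl/DTT/glycerol buffer at room temperature for 30 min. They were then washed, crosslinked with 0.1% formaldehyde, proximity-ligated (BsaI/T4 ligase, 1 h, 37 °C), PCR-amplified and sequenced on an Illumina NextSeq500. Binding signal is each 6-mer's read frequency for a factor divided by its frequency for the GST control.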
# [2] = target: T2, ELK1 (Homo sapiens, UniProt P19419 1-428); conditions: protein: recombinant; tags: N-terminal GST; dsDNA, one strand shown
# T2 sequence: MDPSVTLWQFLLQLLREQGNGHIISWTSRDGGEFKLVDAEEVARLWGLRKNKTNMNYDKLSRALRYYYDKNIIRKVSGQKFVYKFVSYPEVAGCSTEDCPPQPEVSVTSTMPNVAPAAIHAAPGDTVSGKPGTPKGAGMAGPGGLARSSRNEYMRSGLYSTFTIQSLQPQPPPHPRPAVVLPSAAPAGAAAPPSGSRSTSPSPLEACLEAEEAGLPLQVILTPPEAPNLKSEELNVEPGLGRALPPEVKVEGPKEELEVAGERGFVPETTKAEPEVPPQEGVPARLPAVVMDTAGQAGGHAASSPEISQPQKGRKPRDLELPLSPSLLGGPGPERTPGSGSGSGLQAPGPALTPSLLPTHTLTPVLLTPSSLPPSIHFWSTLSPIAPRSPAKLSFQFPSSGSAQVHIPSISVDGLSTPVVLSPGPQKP
# Method in brief: as §1
# [3] = target: T3, GABPA (Homo sapiens, UniProt Q06546 1-454); conditions: protein: recombinant; tags: N-terminal GST; dsDNA, one strand shown
# T3 sequence: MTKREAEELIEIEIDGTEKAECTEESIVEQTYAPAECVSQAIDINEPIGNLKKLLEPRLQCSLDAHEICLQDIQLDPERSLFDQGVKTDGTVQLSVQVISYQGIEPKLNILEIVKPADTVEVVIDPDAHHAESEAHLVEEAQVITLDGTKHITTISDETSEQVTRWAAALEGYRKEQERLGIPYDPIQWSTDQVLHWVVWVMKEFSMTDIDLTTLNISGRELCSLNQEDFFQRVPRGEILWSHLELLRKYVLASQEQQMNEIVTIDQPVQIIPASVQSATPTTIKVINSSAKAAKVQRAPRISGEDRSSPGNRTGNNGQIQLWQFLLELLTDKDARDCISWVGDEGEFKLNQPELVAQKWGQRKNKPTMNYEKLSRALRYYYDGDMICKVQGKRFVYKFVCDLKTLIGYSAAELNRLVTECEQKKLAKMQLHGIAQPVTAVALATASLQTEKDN
# Method in brief: as §1
# [4] = target: T4, ERG (Homo sapiens, UniProt P11308 1-479); conditions: protein: recombinant; tags: N-terminal GST; dsDNA, one strand shown
# T4 sequence: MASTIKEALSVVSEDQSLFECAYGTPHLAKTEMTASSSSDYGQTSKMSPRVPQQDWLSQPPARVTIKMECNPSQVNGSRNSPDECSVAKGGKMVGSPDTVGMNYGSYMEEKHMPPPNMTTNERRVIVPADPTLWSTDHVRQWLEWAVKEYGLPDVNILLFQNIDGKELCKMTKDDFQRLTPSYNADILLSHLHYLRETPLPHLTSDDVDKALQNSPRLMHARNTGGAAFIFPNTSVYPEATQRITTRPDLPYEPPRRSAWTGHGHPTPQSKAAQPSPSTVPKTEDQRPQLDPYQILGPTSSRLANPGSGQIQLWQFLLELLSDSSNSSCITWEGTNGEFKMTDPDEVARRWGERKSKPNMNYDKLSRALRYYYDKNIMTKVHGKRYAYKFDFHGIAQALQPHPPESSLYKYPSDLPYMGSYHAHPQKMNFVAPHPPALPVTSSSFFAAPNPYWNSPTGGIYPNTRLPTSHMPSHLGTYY
# Method in brief: as §1
# [5] = target: ELF1 (Homo sapiens, UniProt P32519 1-619); conditions: protein: recombinant; tags: N-terminal GST; dsDNA, one strand shown
# Method in brief: as §1
# [6] = target: T5, EHF (Homo sapiens, UniProt Q9NZC4 1-300); conditions: protein: recombinant; tags: N-terminal GST; dsDNA, one strand shown
# T5 sequence: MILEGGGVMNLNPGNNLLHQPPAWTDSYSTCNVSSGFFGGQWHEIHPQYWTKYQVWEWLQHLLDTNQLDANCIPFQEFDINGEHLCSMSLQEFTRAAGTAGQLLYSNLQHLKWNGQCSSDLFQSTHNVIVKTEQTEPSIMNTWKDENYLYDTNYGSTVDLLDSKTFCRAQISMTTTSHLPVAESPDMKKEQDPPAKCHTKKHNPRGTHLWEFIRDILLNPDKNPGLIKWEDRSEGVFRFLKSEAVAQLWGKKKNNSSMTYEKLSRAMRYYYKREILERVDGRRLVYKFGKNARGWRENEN
# Method in brief: as §1
# [7] = target: SPI1 (Homo sapiens, UniProt P17947 1-270); conditions: protein: recombinant; tags: N-terminal GST; dsDNA, one strand shown
# Method in brief: as §1
# [8] = target: SPIB (Homo sapiens, UniProt Q01892 1-262); conditions: protein: recombinant; tags: N-terminal GST; dsDNA, one strand shown
# Method in brief: as §1
# [9] = target: T6, ELK3 (Homo sapiens, UniProt P41970 1-407); conditions: protein: recombinant; tags: N-terminal GST; dsDNA, one strand shown
# T6 sequence: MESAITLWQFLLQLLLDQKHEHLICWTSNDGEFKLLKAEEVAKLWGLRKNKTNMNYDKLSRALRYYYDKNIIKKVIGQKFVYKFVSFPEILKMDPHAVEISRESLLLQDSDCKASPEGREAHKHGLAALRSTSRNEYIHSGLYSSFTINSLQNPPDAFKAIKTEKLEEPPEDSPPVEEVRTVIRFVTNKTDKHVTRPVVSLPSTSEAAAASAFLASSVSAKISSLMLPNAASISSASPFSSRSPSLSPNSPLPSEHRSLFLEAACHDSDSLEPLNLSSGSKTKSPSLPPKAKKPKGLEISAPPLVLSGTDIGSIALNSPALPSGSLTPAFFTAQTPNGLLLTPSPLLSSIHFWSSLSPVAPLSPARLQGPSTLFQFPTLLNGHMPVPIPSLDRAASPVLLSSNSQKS
# Method in brief: as §1
# [10] = target: T7, FEV (Homo sapiens, UniProt Q99581 1-238); conditions: protein: recombinant; tags: N-terminal GST; dsDNA, one strand shown
# T7 sequence: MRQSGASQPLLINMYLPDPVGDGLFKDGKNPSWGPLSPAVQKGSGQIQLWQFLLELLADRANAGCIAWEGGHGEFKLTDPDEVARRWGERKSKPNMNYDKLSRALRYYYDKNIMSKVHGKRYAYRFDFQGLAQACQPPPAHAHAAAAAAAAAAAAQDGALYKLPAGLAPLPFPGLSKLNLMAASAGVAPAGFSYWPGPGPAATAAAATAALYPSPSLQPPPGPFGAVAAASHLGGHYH
# Method in brief: as §1
# [11] = target: ETV5 (Homo sapiens, UniProt P41161 1-510); conditions: protein: recombinant; tags: N-terminal GST; dsDNA, one strand shown
# Method in brief: as §1
# [12] = target: HSF1 (Homo sapiens, UniProt Q00613 1-529); conditions: protein: recombinant; tags: N-terminal GST; chain copies: 3; dsDNA, one strand shown
# Method in brief: as §1
# [13] = target: T8, SPIC (Homo sapiens, UniProt Q8N5J4 1-248); conditions: protein: recombinant; tags: N-terminal GST; dsDNA, one strand shown
# T8 sequence: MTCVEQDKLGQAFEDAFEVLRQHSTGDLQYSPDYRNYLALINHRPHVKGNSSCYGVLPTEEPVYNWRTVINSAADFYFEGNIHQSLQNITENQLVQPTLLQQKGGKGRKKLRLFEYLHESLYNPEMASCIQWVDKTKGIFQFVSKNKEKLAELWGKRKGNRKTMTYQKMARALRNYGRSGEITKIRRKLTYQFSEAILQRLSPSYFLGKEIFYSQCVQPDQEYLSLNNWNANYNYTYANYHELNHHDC
# Method in brief: as §1
# [14] = target: ELF4 (Homo sapiens, UniProt Q99607 1-663); conditions: protein: recombinant; tags: N-terminal GST; dsDNA, one strand shown
# Method in brief: as §1
# [15] = target: T9, ELK4 (Homo sapiens, UniProt P28324-2 1-405); conditions: protein: recombinant; tags: N-terminal GST; dsDNA, one strand shown
# T9 sequence: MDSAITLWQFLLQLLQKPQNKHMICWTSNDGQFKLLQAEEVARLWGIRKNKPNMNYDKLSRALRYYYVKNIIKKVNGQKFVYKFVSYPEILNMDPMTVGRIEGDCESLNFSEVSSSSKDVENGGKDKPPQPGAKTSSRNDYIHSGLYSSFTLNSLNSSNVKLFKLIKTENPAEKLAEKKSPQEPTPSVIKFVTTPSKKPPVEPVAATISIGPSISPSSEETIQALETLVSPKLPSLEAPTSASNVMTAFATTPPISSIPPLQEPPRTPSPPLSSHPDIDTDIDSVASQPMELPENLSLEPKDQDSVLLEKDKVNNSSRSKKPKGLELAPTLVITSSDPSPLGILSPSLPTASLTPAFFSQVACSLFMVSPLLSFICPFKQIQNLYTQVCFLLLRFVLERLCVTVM
# Method in brief: as §1
# [16] = target: T10, ETV2 (Homo sapiens, UniProt O00321 1-342); conditions: protein: recombinant; tags: N-terminal GST; dsDNA, one strand shown
# T10 sequence: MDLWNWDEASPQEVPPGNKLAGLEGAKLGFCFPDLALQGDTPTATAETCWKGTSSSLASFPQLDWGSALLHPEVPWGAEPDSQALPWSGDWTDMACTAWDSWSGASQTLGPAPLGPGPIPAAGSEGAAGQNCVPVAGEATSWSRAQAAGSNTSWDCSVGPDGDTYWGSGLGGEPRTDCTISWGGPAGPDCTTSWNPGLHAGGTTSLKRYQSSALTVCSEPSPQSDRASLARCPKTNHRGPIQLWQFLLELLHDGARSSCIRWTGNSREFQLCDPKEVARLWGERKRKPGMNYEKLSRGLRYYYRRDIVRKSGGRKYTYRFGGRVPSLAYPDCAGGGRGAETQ
# Method in brief: as §1
# [17] = target: T11, ELF3 (Homo sapiens, UniProt P78545 1-371); conditions: protein: recombinant; tags: N-terminal GST; dsDNA, one strand shown
# T11 sequence: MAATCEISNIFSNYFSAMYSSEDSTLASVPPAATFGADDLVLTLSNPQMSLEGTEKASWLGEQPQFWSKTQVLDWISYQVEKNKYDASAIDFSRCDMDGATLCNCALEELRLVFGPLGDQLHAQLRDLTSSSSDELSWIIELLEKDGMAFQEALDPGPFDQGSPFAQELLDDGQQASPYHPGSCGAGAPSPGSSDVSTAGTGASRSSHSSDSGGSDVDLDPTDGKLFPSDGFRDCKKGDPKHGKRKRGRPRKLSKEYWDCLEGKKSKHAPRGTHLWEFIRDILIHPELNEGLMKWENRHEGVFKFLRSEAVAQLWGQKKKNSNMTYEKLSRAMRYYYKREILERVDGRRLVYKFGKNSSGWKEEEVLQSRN
# Method in brief: as §1
# [18] = target: CRX (Homo sapiens, UniProt O43186 1-299); conditions: protein: recombinant; tags: N-terminal GST; dsDNA, one strand shown
# Method in brief: as §1
# [19] = target: ETV1 (Homo sapiens, UniProt P50549 1-477); conditions: protein: recombinant; tags: N-terminal GST; dsDNA, one strand shown
# Method in brief: as §1
# Chain of HSF1 (Q00613 whole entry): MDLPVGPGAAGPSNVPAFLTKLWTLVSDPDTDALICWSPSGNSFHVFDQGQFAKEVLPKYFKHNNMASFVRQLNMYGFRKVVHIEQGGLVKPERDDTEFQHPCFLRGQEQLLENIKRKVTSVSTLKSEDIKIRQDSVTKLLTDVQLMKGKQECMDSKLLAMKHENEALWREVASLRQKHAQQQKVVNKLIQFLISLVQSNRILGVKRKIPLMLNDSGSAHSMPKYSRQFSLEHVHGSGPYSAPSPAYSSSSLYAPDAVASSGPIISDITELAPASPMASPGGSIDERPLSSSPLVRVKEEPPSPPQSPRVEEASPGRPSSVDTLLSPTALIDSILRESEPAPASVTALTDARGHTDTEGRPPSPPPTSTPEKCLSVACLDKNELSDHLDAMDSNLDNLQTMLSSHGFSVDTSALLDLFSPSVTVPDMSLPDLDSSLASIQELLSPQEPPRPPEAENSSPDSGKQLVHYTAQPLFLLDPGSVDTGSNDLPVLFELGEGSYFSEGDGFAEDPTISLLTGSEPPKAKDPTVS
# Chain of ELF1 (P32519 whole entry): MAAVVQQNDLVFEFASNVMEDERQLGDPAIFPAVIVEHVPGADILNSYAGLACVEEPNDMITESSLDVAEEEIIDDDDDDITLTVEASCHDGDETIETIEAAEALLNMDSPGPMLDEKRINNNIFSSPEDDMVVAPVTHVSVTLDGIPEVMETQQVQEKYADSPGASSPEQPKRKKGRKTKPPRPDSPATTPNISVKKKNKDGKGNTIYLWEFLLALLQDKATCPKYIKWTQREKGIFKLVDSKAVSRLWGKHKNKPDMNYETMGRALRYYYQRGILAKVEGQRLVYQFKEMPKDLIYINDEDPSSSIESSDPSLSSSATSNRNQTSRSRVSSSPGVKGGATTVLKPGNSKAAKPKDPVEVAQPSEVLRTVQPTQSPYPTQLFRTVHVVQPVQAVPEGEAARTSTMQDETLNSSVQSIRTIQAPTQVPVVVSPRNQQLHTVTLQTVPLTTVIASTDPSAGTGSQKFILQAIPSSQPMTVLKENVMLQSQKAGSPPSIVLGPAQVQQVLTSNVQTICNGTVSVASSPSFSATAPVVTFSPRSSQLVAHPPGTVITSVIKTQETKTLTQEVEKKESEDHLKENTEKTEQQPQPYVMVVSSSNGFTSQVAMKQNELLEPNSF
# Chain of SPIB (Q01892 whole entry): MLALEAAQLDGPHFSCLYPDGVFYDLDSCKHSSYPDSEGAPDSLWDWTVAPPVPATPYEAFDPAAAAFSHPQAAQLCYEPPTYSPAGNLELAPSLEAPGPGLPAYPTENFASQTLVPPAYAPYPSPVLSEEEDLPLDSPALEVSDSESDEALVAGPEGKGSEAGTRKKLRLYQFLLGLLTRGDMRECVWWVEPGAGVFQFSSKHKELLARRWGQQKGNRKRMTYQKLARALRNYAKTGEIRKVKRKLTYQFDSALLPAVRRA
# Chain of ELF4 (Q99607 whole entry): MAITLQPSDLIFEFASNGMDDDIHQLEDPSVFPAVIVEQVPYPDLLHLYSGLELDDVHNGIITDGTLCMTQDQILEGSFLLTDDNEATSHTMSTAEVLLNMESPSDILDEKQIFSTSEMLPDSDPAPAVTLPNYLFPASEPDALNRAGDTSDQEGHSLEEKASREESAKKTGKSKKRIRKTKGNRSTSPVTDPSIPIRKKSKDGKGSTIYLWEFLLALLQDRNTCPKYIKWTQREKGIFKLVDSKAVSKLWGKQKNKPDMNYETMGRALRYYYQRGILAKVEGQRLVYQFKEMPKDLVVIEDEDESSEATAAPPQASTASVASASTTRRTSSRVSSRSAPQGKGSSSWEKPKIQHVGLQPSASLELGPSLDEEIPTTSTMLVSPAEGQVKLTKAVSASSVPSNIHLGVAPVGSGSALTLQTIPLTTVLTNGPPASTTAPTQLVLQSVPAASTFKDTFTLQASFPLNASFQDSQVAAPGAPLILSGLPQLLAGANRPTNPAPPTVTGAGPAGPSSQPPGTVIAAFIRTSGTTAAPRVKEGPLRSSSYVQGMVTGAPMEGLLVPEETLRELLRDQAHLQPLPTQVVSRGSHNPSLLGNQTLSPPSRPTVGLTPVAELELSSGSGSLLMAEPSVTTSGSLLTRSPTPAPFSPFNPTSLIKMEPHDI
# Chain of CRX (O43186 whole entry): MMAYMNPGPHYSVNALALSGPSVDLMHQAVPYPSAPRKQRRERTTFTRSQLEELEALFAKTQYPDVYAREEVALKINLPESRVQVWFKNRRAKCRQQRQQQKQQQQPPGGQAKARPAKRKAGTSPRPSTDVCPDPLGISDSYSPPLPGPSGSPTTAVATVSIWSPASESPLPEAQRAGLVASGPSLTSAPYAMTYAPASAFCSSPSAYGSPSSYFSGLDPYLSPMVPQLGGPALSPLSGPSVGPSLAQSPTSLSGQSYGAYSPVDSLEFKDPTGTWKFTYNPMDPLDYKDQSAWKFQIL
# Chain of ETV1 (P50549 whole entry): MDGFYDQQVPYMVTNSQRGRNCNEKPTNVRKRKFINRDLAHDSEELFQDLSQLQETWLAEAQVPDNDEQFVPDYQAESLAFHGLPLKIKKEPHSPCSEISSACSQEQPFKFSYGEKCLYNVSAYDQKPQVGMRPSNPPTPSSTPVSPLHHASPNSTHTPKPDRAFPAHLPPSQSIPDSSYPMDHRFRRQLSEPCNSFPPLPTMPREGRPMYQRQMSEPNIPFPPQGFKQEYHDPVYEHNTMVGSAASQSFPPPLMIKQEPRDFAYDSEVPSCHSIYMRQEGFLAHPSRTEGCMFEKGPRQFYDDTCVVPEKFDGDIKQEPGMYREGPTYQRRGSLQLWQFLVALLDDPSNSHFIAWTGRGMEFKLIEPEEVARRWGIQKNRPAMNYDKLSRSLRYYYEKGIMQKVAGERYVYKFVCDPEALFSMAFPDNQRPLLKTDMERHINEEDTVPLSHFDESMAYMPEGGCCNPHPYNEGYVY
# Chain of ETV5 (P41161 whole entry): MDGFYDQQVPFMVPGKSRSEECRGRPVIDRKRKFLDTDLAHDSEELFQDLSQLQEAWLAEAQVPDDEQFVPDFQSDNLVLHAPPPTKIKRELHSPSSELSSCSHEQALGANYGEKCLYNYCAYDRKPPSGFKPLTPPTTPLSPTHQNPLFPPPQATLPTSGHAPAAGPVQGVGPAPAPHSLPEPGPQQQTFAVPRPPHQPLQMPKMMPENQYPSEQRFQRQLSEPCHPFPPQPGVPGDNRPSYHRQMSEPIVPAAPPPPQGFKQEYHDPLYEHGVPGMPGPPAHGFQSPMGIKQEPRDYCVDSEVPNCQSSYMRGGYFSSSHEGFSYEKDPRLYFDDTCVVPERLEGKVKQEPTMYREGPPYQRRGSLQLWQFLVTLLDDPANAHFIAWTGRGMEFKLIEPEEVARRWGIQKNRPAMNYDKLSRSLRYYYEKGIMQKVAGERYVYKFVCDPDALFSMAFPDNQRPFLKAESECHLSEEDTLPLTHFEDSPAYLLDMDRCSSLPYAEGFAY
sequence,measurement,setting,value
TTTAAC,binding signal,[1],"1.18 fold enrichment (6-mer frequency, TF over GST control)"
same,binding signal,[2],"1.16 fold enrichment (6-mer frequency, TF over GST control)"
same,binding signal,[3],"1.08 fold enrichment (6-mer frequency, TF over GST control)"
same,binding signal,[4],"1.13 fold enrichment (6-mer frequency, TF over GST control)"
same,binding signal,[5],"1.21 fold enrichment (6-mer frequency, TF over GST control)"
same,binding signal,[6],"1.1 fold enrichment (6-mer frequency, TF over GST control)"
same,binding signal,[7],"1.19 fold enrichment (6-mer frequency, TF over GST control)"
same,binding signal,[8],"1.14 fold enrichment (6-mer frequency, TF over GST control)"
same,binding signal,[9],"1.21 fold enrichment (6-mer frequency, TF over GST control)"
same,binding signal,[10],"1.09 fold enrichment (6-mer frequency, TF over GST control)"
same,binding signal,[11],"1.12 fold enrichment (6-mer frequency, TF over GST control)"
same,binding signal,[12],"1.22 fold enrichment (6-mer frequency, TF over GST control)"
same,binding signal,[13],"1.23 fold enrichment (6-mer frequency, TF over GST control)"
same,binding signal,[14],"1.14 fold enrichment (6-mer frequency, TF over GST control)"
same,binding signal,[15],"1.13 fold enrichment (6-mer frequency, TF over GST control)"
same,binding signal,[16],"1.24 fold enrichment (6-mer frequency, TF over GST control)"
same,binding signal,[17],"1.15 fold enrichment (6-mer frequency, TF over GST control)"
same,binding signal,[18],"1.74 fold enrichment (6-mer frequency, TF over GST control)"
same,binding signal,[19],"1.18 fold enrichment (6-mer frequency, TF over GST control)"

# — publication PMC7862700, “An all-to-all approach to the identification of sequence-specific readers for epigenetic DNA modifications on cytosine”
